Sampled rows, rich in hits. Any-hit rate of the full collection: about 1.5%.
RAD52 anneal inh – blocks human RAD52 DNA annealing | P43351 | recombinant RAD52 DNA annealing, FRET fluorescence | inhibition, % at 18.7 µM | 360,000 compounds, 0.46% hits;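 active = every replicate showing at least 50% inhibition; inconclusive = mean inhibition at least 50% but not in every replicate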
Glyco luc inh – blocks N-linked glycosylation in D54 reporter cells. D54 ERlucT glycosylation luciferase reporter, 24 h; percent of 100 nM tunicamycin response. reporter increase, % at 12.5 µM. 360,000 compounds, 0.23% hits. AID 588692;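 active = mean luciferase reporter signal, scaled so untreated is 0 and the glycosylation-blocking control 100, at or above a set limit in every replicate; inconclusive = mean reaches the limit but not every replicate does; inactive = mean below the limit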;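 also: luciferase carries N-glycosylation sites so blocking glycosylation raises the light; 0% = median of neutral control wells and 100% = median of 100 nM tunicamycin wells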
dFosB activator – activators of mouse delta FosB homodimer | purified delta FosB, TAMRA-CDK5 oligo fluorescence polarization; percent of positive-control signal above neutral wells | 340,000 compounds, 0.99% hits | activation, % at 25 µM | AID 493131 | P13346;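 active = mean activation above about 17%, with every replicate also reaching it, limit read from the data, passing the limit was not always enough; inconclusive = only one of the two conditions met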
RAD54 branch – blocks human RAD54 Holliday junction branch migration. Q92698. FAM/BHQ fluorescence. inhibition, % at 10.4 µM. 360,000 compounds, 0.14% hits. AID 602329;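 active = mean normalized replicate activity at least 40 and at least half of replicates scoring 40 or more; inconclusive = only one of the two criteria met; inactive = mean below 40 and under half of replicates reaching 40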;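 also: 0% = median of neutral control wells and 100% = median of positive control wells; inhibitors cause a drop in the FAM fluorescence signal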
Target sequence (Q92698 whole entry, looked up): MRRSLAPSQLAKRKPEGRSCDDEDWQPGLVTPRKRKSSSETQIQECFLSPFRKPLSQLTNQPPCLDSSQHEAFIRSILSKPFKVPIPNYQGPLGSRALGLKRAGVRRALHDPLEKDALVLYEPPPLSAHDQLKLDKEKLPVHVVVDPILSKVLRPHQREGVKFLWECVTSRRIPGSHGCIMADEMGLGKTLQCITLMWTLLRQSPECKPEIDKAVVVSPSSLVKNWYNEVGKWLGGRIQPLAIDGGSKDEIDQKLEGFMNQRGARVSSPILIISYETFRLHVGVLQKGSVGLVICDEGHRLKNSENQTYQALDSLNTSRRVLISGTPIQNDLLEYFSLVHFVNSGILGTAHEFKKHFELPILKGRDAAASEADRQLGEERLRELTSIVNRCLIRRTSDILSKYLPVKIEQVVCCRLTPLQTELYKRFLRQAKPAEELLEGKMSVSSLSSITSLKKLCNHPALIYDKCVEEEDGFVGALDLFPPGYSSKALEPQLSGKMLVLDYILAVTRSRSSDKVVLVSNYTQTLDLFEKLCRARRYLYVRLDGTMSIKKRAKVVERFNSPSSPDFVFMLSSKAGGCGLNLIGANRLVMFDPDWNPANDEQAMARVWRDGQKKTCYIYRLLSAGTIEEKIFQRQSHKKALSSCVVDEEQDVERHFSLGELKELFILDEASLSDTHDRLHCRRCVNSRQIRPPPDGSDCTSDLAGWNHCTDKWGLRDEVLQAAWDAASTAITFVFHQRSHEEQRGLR
PvdQ inh – P. aeruginosa PvdQ acylase inhibition; 340,000 compounds, 0.063% hits; AID 488965; inhibition, % at 10 µM; purified PvdQ acylase, fluorescence plate reader; in the data active = inhibition above about 30%, passing the limit was not always enough; inconclusive = no clear call, values can overlap the other calls;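 also: 0% = vehicle neutral wells and 100% = reference inhibitor wells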
F508del corr – correctors of CFTR F508del function in bronchial epithelial cells. AID 720511. activity (quench increase), % at 7.58 µM. 350,000 compounds, 0.36% hits. CFBE cells, YFP halide quenching; stimulated with forskolin plus potentiator P3; % fluorescence drop versus neutral controls;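 active = mean added fluorescence quench of at least 8% versus neutral control, with both replicates also reaching 8%; inconclusive = only one of the mean or replicate conditions met; inactive = mean below 8% and not both replicates reaching 8%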;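 also: cells transiently co-express mutant CFTR-F508del with the halide-sensitive YFP; corrector assay measuring rescue of mutant channel to the surface after 24 h compound exposure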
Starred values were filed as active, the others as inactive; i = inactive; ? = inconclusive; · = not tested or not shown; ! = not active in a repeat.

SMILES	RAD52 anneal inh	Glyco luc inh	dFosB activator	RAD54 branch	PvdQ inh	F508del corr
CCCCCCCCCCCCCCCC[n+]1ccc(C(N)=O)cc1	·	-12	45*	13	3	·
C[C@@H]1CN([C@H](C)CO)C(=O)CCCn2cc(nn2)CO[C@H]1CN(C)C(=O)Nc1ccc(N2CCN(C)CC2)cc1	62*	·	·	8	·	1
O=C1C=C(c2ccccc2)OC2(CCCC2)O1	·	-3	-11	0	0	·
O=S(=O)(c1ccccc1)N(CC1CO1)c1cc(Cl)ccc1Cl (stereo unspecified)	-21	0	-6	-1	-24	1
C[C@@H]1CN([C@H](C)CO)S(=O)(=O)c2ccc(C#CC3CCCC3)cc2O[C@@H]1CN(C)Cc1cncnc1	·	·	·	·	·	1
C/C(=N\NC(=O)c1nnn(-c2nonc2N)c1-c1ccccc1)c1ccccc1O	-20	-8	33*	-3	-1	4
O=C(c1cccc(S(=O)(=O)N2CCN(c3ccc(F)cc3)CC2)c1)N1CCCC(C(F)(F)F)C1 (stereo unspecified)	1	-3	-12	-9	-25	10.0*
COc1ccc(NC(=O)C(CC(=O)O)Cc2ccc(Cl)cc2)cc1 (stereo unspecified)	-10	0	-1	1	-8	8.9*
C[C@@H]1CN([C@@H](C)CO)C(=O)CCCn2nncc2CO[C@H]1CN(C)C(=O)Nc1ccc(N2CCN(C)CC2)cc1	58*!	·	·	6	·	1
C[C@@H]1CN([C@@H](C)CO)C(=O)Cc2cc(NC(=O)Nc3ccc(F)cc3)ccc2O[C@@H]1CN(C)C(=O)Nc1ccc2c(c1)OCO2	-6	·	·	0	·	3
CC(C)[C@H](NC(=O)c1ccccc1)C(=O)OCC(=O)c1ccc2c(c1)NC(=O)CO2	·	3	-9	-1	-11	·
CCCCN(C)C1=CC2=CC(=C(C#N)C#N)CCC2CC1 (stereo unspecified)	i	2	-15	·	-4	34*
COC(=O)c1ccc(C)c(NC(=O)CN(c2cc(OC)ccc2OC)S(C)(=O)=O)c1	·	74*	1	-1	8	·
CCOC(=O)c1c(C)[nH]c(C(=O)OCC(=O)Nc2ccc(OC)c(Cl)c2)c1C	·	0	140*	7	3	·
C[C@@H](NC(=O)C[C@H]1CC[C@H]2[C@@H](COc3ccc(NS(=O)(=O)c4ccc(Cl)cc4)cc3C(=O)N2C)O1)c1ccccc1	19	·	·	7	·	0
Cc1nc2ncccn2c1-c1csc(Nc2cccc(C(=O)O)c2)n1	-15	1	-13	4	-13	-2
Cc1ccc(C(=O)N/C(=C\c2cccs2)C(=O)NCCc2c[nH]c3ccccc23)cc1	·	42*	-4	·	0	·
COc1ccc(/C=N/NC(=O)c2cccc(NC(=O)c3ccccc3Cl)c2)cc1	-8	34*	1	5	-14	4
C[C@H](CO)N1C[C@H](C)[C@H](CN(C)S(=O)(=O)c2ccc(C#N)cc2)Oc2ncc(C#CCN(C)C)cc2C1=O	-11	·	·	-12	·	·
O=C1/C(=C/c2cccc([N+](=O)[O-])c2)Oc2cc(O)ccc21	-18	3	-13	0	41*	-1
CC(C)NC(=O)Nc1ccc2c(c1)C(=O)N([C@H](C)CO)C[C@H](C)[C@@H](CN(C)C(=O)NC(C)C)OCCCC[C@H](C)O2	20	·	·	-4	·	-3
Cc1nn(CC(=O)Nc2ccc3c(c2)nc(CCN2CCCCC2)n3C)c(=O)c2ccccc12	-83	-5	4	-5	-9	1
CC(C)C1N=C(c2ccc3c(c2)OCO3)CC(c2ccccc2O)N1 (stereo unspecified)	·	37*	2	4	-3	·
CCCN1[C@H](C(=O)OC)[C@@H](CO)[C@@H]2Cn3c(ccc(-c4ccc(F)cc4)c3=O)[C@@H]21	-13	·	·	7	·	-1
O=C(Nc1ccc2c(c1)OCO2)N1C[C@@H]2N[C@H](C1)C2c1ccc(-c2ccccc2)cc1 (stereo partly specified)	68*	·	·	·	·	1
CCC(=O)N1CCCCN2[C@@H](CO)[C@@H](c3ccc(C#Cc4ccccc4F)cc3)[C@@H]2C1	12	·	·	3	·	2
C[C@@H]1CN([C@@H](C)CO)S(=O)(=O)c2ccc(C#CC3CC3)cc2O[C@@H]1CN(C)S(C)(=O)=O	-6	·	·	-4	·	2
COc1ccc(CNCC(=O)Nc2ccccc2-n2cccc2)cc1	-4	17	-7	·	-6	10*
